BoNT F protease – BoNT F light chain protease inhibition; Multiplex microsphere protease cleavage assay, flow cytometry; inhibition, % at 10 µM; hit rate 0.22% among 360,000; AID 588497; in the data active = inhibition above about 35%, passing the limit was not always enough; inconclusive = no clear call, values can overlap the other calls; also: plate controls were buffer without enzyme for full effect and enzyme alone for no effect
Bead autofluor – compound fluorescence in toxin protease inhibitor counterscreen | compound autofluorescence counterscreen, microsphere flow cytometry; stronger effect = higher value | fluorescence intensity (test concentration not listed) | hit rate 3.1% among 360,000 | AID 624483; in the data active = fluorescence intensity above about 16000; inconclusive = no clear call, values can overlap the other calls
PriA SSB inh – inhibitors of Klebsiella pneumoniae PriA binding to SSB C-terminal tail; hit rate 0.6% among 430,000; inhibition, % at 33 µM; AlphaScreen SSBct-PriA binding, biotinylated peptide; in the data active = inhibition mostly above about 37%, no sharp cut-off; inactive = mostly below about 20%;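 also: plate controls were negative control peptide for no effect and reference peptide for full effect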
Anthrax LF inh2 – blocks Bacillus anthracis lethal factor protease; P15917; multiplex microsphere protease cleavage assay, LF; inhibition, % at 10 µM; hit rate 0.12% among 360,000; AID 588501; also: plate controls were buffer without enzyme for full effect and enzyme alone for no effect
Target sequence (P15917 whole entry, looked up): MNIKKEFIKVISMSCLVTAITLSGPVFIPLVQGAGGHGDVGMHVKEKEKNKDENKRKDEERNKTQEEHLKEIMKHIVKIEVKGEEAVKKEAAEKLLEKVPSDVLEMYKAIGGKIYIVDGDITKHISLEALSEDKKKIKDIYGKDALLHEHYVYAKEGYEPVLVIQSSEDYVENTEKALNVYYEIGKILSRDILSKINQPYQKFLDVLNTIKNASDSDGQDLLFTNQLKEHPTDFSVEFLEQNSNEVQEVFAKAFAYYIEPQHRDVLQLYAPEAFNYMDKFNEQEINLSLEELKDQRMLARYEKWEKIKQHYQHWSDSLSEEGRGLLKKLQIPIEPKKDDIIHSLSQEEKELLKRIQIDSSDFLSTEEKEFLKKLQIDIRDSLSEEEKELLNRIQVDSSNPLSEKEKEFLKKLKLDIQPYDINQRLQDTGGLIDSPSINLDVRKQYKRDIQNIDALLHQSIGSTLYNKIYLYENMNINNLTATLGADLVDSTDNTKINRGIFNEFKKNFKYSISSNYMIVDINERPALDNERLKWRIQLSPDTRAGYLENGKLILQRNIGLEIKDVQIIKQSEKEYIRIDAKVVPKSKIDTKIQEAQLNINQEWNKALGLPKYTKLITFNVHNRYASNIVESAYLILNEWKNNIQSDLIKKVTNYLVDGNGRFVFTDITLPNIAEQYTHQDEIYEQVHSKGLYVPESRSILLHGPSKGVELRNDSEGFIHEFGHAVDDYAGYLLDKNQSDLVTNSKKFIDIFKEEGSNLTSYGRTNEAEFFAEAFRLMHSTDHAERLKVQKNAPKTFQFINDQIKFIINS
BoNT-A LC inh2 – inhibitors of Botulinum neurotoxin A light chain protease; multiplex microsphere protease substrate cleavage, flow cytometry; inhibition, % at 10 µM; hit rate 0.17% among 360,000; AID 588499; also: plate controls were buffer without enzyme for full effect and enzyme alone for no effect
The depositor's hits bear a star; ? = inconclusive; . = no result shown. Hits are enriched below; roughly 3.1% of the tested compounds scored in any of these assays. Rule as the data show it, unless noted: active = inhibition above about 30%; inconclusive = no clear call, values can overlap the other calls; inactive = below that.

SMILES	BoNT F protease	Bead autofluor	PriA SSB inh	Anthrax LF inh2	BoNT-A LC inh2
O=C(Nc1ccccc1N1CCOCC1)c1ccccc1[N+](=O)[O-]	-2	24174*	-15	0	-2
COc1ccc(C(=O)C[N+]2(C)CCOCC2)cc1	46*	3259	-8	-52	-5
COC(=O)c1cn[nH]c1NC(=S)Nc1ccc(C)cc1Cl	-2	23473*	-17	0	?
CCn1c(C)nc2cc(C(=O)NN=Cc3ccc(N4CCOCC4)cc3)ccc21	.	.	-3	.	.
Fc1ccc(-c2nnc3n2CCCCC3)cc1	4	3403	-23	-5	1
CCCCN1CCC(C#N)(Nc2ccccc2)CC1	-6	24452*	-15	0	-4
COc1ccc(N2CCN(c3oc(Cc4ccccc4)nc3C#N)CC2)cc1	4	11234	59	-8	-2
Cc1cc(C)c(NC(=O)CN2C(=O)NC3(CCCCC3)C2=O)c(C)c1	0	20379*	-11	0	1
O=C(CN1C(=O)COc2ccccc21)N1CCCc2ccccc21	-7	22767*	-5	0	-7
FC(F)(F)c1cccc(CON=C2CCN(c3ncc(C(F)(F)F)cc3Cl)CC2)c1	-1	19810*	-39	1	0
C(=NNc1nncc2ccccc12)c1ccccn1	.	.	51*	.	.
CC1(C)CC(=O)C2=C(C1)NC(=O)C21C(C(=O)OC(C)(C)C)=C(N)Oc2ccc(Br)cc21 (configuration not stated)	3	22960*	6	0	2
CC1Cc2ccccc2N1C(=O)CSc1nnc(-c2ccc(S(=O)(=O)N3CCOCC3)cc2)n1C (configuration not stated)	-3	2400	-13	0	0
COC(=O)CSc1cc(C)nc(NC(C)=O)n1	1	6056	-5	-10	0
CCOC(=O)C(=CNc1cc(C)ccc1C)C(=O)OCC	-6	17727*	-22	-3	-3
Cc1nn(CCC#N)c(NC(=O)c2ccc(Cl)cc2Cl)c1P(=O)(Nc1ccc([N+](=O)[O-])cc1)N1CCOCC1 (configuration not stated)	3	16178*	-30	0	1
COc1ccc(Cl)cc1NC(=O)N1CCN(C2CCCCC2)CC1	-3	20816*	3	-2	?
Cc1cc(NC(=O)c2cnoc2C)ccc1N1CCCC1=O	.	.	-11	.	.
CCN1CCCc2cc(CN(CCN3CCOCC3)C(=O)Nc3ccc(C)c(C)c3)ccc21	-9	20262*	.	-2	-2
COCCn1c(SCC(=O)Nc2ccc(S(=O)(=O)N3CCOCC3)cc2)nc2ccccc21	-4	23038*	-7	-6	?
Cc1ccc(Nc2c3c(nc4ncnn24)CCC3)cc1	-2	23876*	-5	0	-1
Cc1ccc(/C=C2\SC(=S)N(CC3CCCO3)C2=O)o1 (configuration not stated)	?	3638	-2	0	?
Cn1c(=O)cc(OCCCC(=O)NCc2ccco2)c2ccccc21	-3	17294*	2	-2	-2
COc1ccc(Cl)cc1S(=O)(=O)N1CCC(n2c(=O)[nH]c3ccccc3c2=O)CC1	.	.	-14	.	.
O=C(N/N=C/C(Br)=C\c1ccccc1)c1n[nH]c2c1CCC2	-7	25111*	.	-3	-5
SMILES	BoNT F protease	Bead autofluor	PriA SSB inh	Anthrax LF inh2	BoNT-A LC inh2
CCn1ccc(C(=O)Nc2nnc(-c3ccno3)o2)n1	.	.	28*	.	.
Cc1nc(N2CCCC2)nc(C)c1NS(=O)(=O)c1ccc2c(c1)OCCO2	.	.	4	.	.
O=C(CCSc1ccccc1)NCCn1ccn2nc(-c3ccco3)cc12	.	.	23	.	.
Cc1nn(CC(=O)Nc2ccc3c(c2)nc2n3CCOC2)c(=O)c2ccccc12	1	21862*	-1	1	1
NCc1nc(COc2ccc(Cl)cc2)no1	.	.	-14	.	.
CCc1nnc(NC(=O)CSc2nnc(-c3ccco3)n2C)s1	1	21882*	1	-4	1
COc1ccc(NC(=O)C2OC3OC(C)(C)OC3C3OC(C)(C)OC23)cc1 (configuration not stated)	-1	23845*	-4	0	-1
COc1ccc(C)c2sc(N(CCCN(C)C)C(=O)/C=C/c3ccc([N+](=O)[O-])s3)nc12	.	.	3	.	.
Cc1c(C(=O)N2CCC(C)CC2)sc2ncn(CC(=O)N3CCC(C)CC3)c(=O)c12	-3	5907	-3	-1	1
O=C(C1=C[C@H](c2ccc(Br)cc2)C[C@H](OCCCCO)O1)N1CCN(Cc2ccccc2)CC1	-5	4467	42*	-3	0
CCc1ccc(CN2CCC(C(=O)Nc3cccc(-c4nnc(C)s4)c3)CC2)o1	-15	5104	57*	3	-6
CC1CCN(CC(=O)NCc2ccco2)CC1	-9	4192	1	-3	0
O=C(NNC(=O)C1CCCCC1)c1cnccn1	4	22696*	-3	1	3
O=C(NCC[C@H](O)c1ccc2c(c1)OCO2)Nc1ccccc1F	.	.	0	.	.
N#Cc1c(-c2ccccc2)cc(-c2ccccc2)[nH]c1=S	.	.	7	.	.

Assay outcomes: PubChem, several laboratories
